Measurements as given in PubChem BioAssay (NCI).
Compounds without any hit were thinned out: in the full panel of roughly 83,000, 20% have a hit.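 The endpoint reported here, percent growth, reads 100 for growth as untreated, 0 for no net growth and -100 for all cells dead.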

Legend:
Experiment in all cases: NCI-60 one-dose screen, 48 h (100 = growth as untreated, 0 = no growth, -100 = all killed)
Details in all cases: 10 µM; active = growth percent below 10; inactive = the rest
NCI-H23 lung = tested on: NCI-H23 lung
NCI-H226 lung = tested on: NCI-H226 lung
NCI-H322M lung = tested on: NCI-H322M lung
HOP-62 NSCLC = tested on: HOP-62 NSCLC
NCI-H460 lung = tested on: NCI-H460 lung
A549/ATCC NSCLC = tested on: A549/ATCC NSCLC
786-0 renal = tested on: 786-0 renal
COLO 205 colon = tested on: COLO 205 colon
DU-145 prostate = tested on: DU-145 prostate
K-562 leukemia = tested on: K-562 leukemia
MALME-3M melanoma = tested on: MALME-3M melanoma
MDA-MB-231 breast = tested on: MDA-MB-231 breast
RXF 393 renal = tested on: RXF 393 renal
SF-268 CNS = tested on: SF-268 CNS
SF-539 CNS = tested on: SF-539 CNS
M14 melanoma = tested on: M14 melanoma
SF-295 CNS = tested on: SF-295 CNS
UACC-257 melanoma = tested on: UACC-257 melanoma

Measured: growth

COC(=O)CCCCC1=CCC2C(=O)C=C(O)C2C1 (centres undefined)
inactive: NCI-H23 lung 100% | NCI-H226 lung 102% | NCI-H322M lung 92.4% | HOP-62 NSCLC 91.8% | NCI-H460 lung 105% | A549/ATCC NSCLC 98.7% | 786-0 renal 99.9% | COLO 205 colon 111% | DU-145 prostate 104% | K-562 leukemia 90.9% | MALME-3M melanoma 106% | MDA-MB-231 breast 106% | RXF 393 renal 103% | SF-268 CNS 104% | SF-539 CNS 99.8% | M14 melanoma 109%

O=[N+]([O-])c1ccc(Cl)c(S(=O)(=O)O)c1
inactive: NCI-H23 lung 103% | NCI-H226 lung 109% | NCI-H322M lung 136% | HOP-62 NSCLC 103% | NCI-H460 lung 108% | A549/ATCC NSCLC 102% | 786-0 renal 110% | COLO 205 colon 118% | DU-145 prostate 109% | K-562 leukemia 100% | MALME-3M melanoma 120% | MDA-MB-231 breast 110% | RXF 393 renal 126% | SF-268 CNS 105% | SF-295 CNS 112% | SF-539 CNS 97.8% | UACC-257 melanoma 96.6% | M14 melanoma 107%

CC(C)(C)n1nc(C2CC2)c(Br)c1NC(=O)c1ccccc1F
inactive: NCI-H23 lung 117% | NCI-H226 lung 102% | NCI-H322M lung 98.3% | HOP-62 NSCLC 92.5% | NCI-H460 lung 102% | A549/ATCC NSCLC 93% | 786-0 renal 99.6% | COLO 205 colon 104% | DU-145 prostate 121% | K-562 leukemia 91.6% | MALME-3M melanoma 107% | MDA-MB-231 breast 100% | RXF 393 renal 114% | SF-268 CNS 112% | SF-295 CNS 94.9% | SF-539 CNS 100% | M14 melanoma 102%

O=C1OC(=O)C2C1C1(Cl)C(Cl)=C(Cl)C2(Cl)C2C(=O)OC(=O)C21 (centres undefined)
inactive: NCI-H23 lung 101% | NCI-H226 lung 97.5% | NCI-H322M lung 107% | HOP-62 NSCLC 104% | NCI-H460 lung 107% | 786-0 renal 102% | COLO 205 colon 93.9% | DU-145 prostate 116% | K-562 leukemia 105% | MALME-3M melanoma 98.2% | MDA-MB-231 breast 122% | RXF 393 renal 100% | SF-268 CNS 105% | SF-295 CNS 105% | SF-539 CNS 98.8% | M14 melanoma 101%

Cc1ccc(CCCC(=O)O)c(C)c1
inactive: NCI-H23 lung 103% | NCI-H226 lung 93.4% | NCI-H322M lung 102% | HOP-62 NSCLC 95.7% | NCI-H460 lung 102% | 786-0 renal 99.4% | COLO 205 colon 102% | DU-145 prostate 107% | K-562 leukemia 97.8% | MALME-3M melanoma 105% | MDA-MB-231 breast 108% | RXF 393 renal 100% | SF-268 CNS 104% | SF-295 CNS 98.5% | SF-539 CNS 96.5% | M14 melanoma 107%

CCC(C)(C)C1CCC(O)CC1 (centres undefined)
inactive: NCI-H23 lung 91% | NCI-H226 lung 103% | NCI-H322M lung 103% | HOP-62 NSCLC 90.5% | NCI-H460 lung 103% | A549/ATCC NSCLC 106% | COLO 205 colon 110% | DU-145 prostate 107% | K-562 leukemia 110% | MALME-3M melanoma 96.4% | MDA-MB-231 breast 94.9% | RXF 393 renal 109% | SF-268 CNS 101% | SF-295 CNS 114% | SF-539 CNS 104% | UACC-257 melanoma 99.8%

COc1ccc(/C=C/c2cccc[n+]2C)cc1
inactive: NCI-H23 lung 100% | NCI-H226 lung 101% | NCI-H322M lung 93.5% | HOP-62 NSCLC 77.5% | NCI-H460 lung 106% | 786-0 renal 94.3% | COLO 205 colon 42.1% | DU-145 prostate 111% | K-562 leukemia 100% | MALME-3M melanoma 94.6% | MDA-MB-231 breast 111% | RXF 393 renal 101% | SF-268 CNS 97.2% | SF-295 CNS 99.1% | SF-539 CNS 103% | M14 melanoma 103%

Cc1cc2ccccc2c(O)c1C#N
inactive: NCI-H23 lung 91.1% | NCI-H226 lung 102% | NCI-H322M lung 119% | HOP-62 NSCLC 85.5% | NCI-H460 lung 107% | A549/ATCC NSCLC 107% | COLO 205 colon 112% | DU-145 prostate 120% | K-562 leukemia 92.8% | MALME-3M melanoma 126% | MDA-MB-231 breast 98.9% | RXF 393 renal 118% | SF-268 CNS 103% | SF-295 CNS 116% | SF-539 CNS 110% | UACC-257 melanoma 106%

O=C(O)/C=C/C(=O)NCc1ccccc1
inactive: NCI-H23 lung 107% | NCI-H226 lung 98.4% | NCI-H322M lung 93.5% | HOP-62 NSCLC 101% | NCI-H460 lung 104% | 786-0 renal 98.9% | COLO 205 colon 106% | DU-145 prostate 121% | K-562 leukemia 108% | MALME-3M melanoma 99% | MDA-MB-231 breast 125% | RXF 393 renal 104% | SF-268 CNS 110% | SF-295 CNS 98.1% | SF-539 CNS 95.7% | M14 melanoma 103%

COc1cc(CCN=Cc2ccccc2O)c([N+](=O)[O-])cc1OC
inactive: NCI-H23 lung 100% | NCI-H226 lung 104% | NCI-H322M lung 101% | HOP-62 NSCLC 91.9% | NCI-H460 lung 108% | A549/ATCC NSCLC 102% | 786-0 renal 92.6% | COLO 205 colon 110% | DU-145 prostate 113% | K-562 leukemia 94.9% | MALME-3M melanoma 89.5% | MDA-MB-231 breast 112% | RXF 393 renal 111% | SF-268 CNS 100% | SF-295 CNS 87.4% | SF-539 CNS 106% | M14 melanoma 95.6%
